Assay results taken from PubChem BioAssay AID1508624 (National Center for Advancing Translational Sciences (NCATS), 2021).
The whole screen tested about 48,000 compounds, of which about 120 (0.25%) were called active. Another 4% or so got no clear call; they are omitted. Calls follow the shape of the dose curve; as a rule, active = well fitted activation curve with a large enough effect; inconclusive = small, poorly fitted or top-dose-only effect, or another doubt; inactive = no such curve, though single readings can be large or run the other way. This excerpt belongs to a sample that is enriched for actives.

test: Primary qHTS for Identification of Small Molecule Activators of Huntingtin-Antisense Promoter Activity; settings: HEK293 HTT-AS promoter firefly luciferase reporter, 24 h; series mostly up to 57.5 µM; activity change, positive = activation: at the top concentration; also: nearly all actives have a fitted effect of over 55% in size
Description: Assay Provider: Russell L. Margolis M.D.
Department Neurology, Johns Hopkins University School of Medicine, Baltimore, MD
Huntington's Disease (HD) is a neurodegenerative disorder caused by a CAG repeat expansion in exon 1 of huntingtin (HTT). While there are currently no disease-modifying treatments for HD, recent efforts have focused on development of nucleotide-based therapeutics to lower HTT expression. As an alternative to siRNA or oligonucleotide methods, we hypothesized that suppression of HTT expression might be accomplished by small molecules that either (1) directly decrease HTT expression by suppressing HTT promoter activity or (2) indirectly decrease HTT expression by increasing the promoter activity of HTT-AS, the gene antisense to HTT that appears to inhibit expression of HTT.
We developed and employed a high throughput screen for modifiers of HTT and HTT-AS promoter activity using luminescent reporter HEK293 cells; of the 52,041 compounds tested, we identified 898 replicable hits. We used a rigorous stepwise approach to assess compound toxicity and the capacity of the compounds to specifically lower huntingtin protein in 5 different cell lines, including HEK293 cells, HD lymphoblastoid cells, mouse primary neurons, HD iPSCs differentiated into cortical-like neurons, and HD hESCs. We found no compounds which were able to lower huntingtin without lowering cell viability in all assays, though the potential efficacy of a few compounds at non-toxic doses could not be excluded.
SEQUENCE No. (1, 2, 3, etc.); […] (e.g., Cells, Incubation, Reagent, etc.); VALUE and DESCRIPTION.
1; Reagent; 4 uL; 2,500 Hek293 luciferase reporter cells per wells
3; Compound; 23 nL; Control inhibitor / compound library
5; Reagent; 2.5 uL; Firefly Luc reagent; Dual-Glo Luciferase Reporter Assay System (Promega)
6; Time; 10 min; room temperature incubation
7; Detection; Luminescence; FLuc
NOTES (numbers refer to sequence above)
1; High-throughput screening, measuring luminescence from a Hek293 luciferase reporter, was performed in 1,536 well white-walled tissue-culture treated plates. 2,500 cells were plated in 4 µL of Opti-MEM per well using a Multidrop Combi Reagent Dispenser (ThermoFisher).
2; Assay plates were cultured for 24 hours.
3; Control inhibitor (PTC124; final concentration of 50 uM) and compound library (at final concentrations of 460 nM - 57.5 uM) were added to the assay plate using the Kalypsis Pintool Robotic System equipped with 1536 pinheads.
4; Cells were then incubated for 24 hours at 37 degrees C prior to luminescence measurements.
5; In all cases, luminescence was measured using the Dual-Glo Luciferase Reporter Assay System (Promega) following the manufacturer's instructions.
6; Room temperature incubation.
7; Luminescence signal was obtained using the PerkinElmer ViewLux plate reader. Results were normalized to vehicle control (0% activity) and zero RLU (-100% activity).

Activity change, positive = activation, inactive:
Cc1nc(SCC(=O)Nc2ccc(C(=O)O)cc2)n[nH]1 -6.31%
O=C(Nc1ccc(C(=O)OCc2cc(=O)n3nc(C4CC4)sc3n2)cc1)c1ccc(F)cc1 10.7%
CCn1c(=O)c(=O)n(CC)c2cc(N3CCCCC3)c(NC(=O)c3ccc(Cl)cc3)cc21 -4.94%
Cc1cccc(N2CCN(C(=O)CCn3c(=O)c4cccn4c4cccnc43)CC2C)c1 (centres undefined) -33.7%
CCN(CC)c1ccc(NC(=O)CN2C(=O)c3cccnc3Oc3ccc(Cl)cc32)c(C)c1 -5.22%
CCCN(CCC)C(=O)C(Cc1ccccc1)NS(=O)(=O)c1ccc2c(c1)c(=O)n(C)c(=O)n2C (centres undefined) -13.7%
Cc1ccccc1Cn1nc(C)c(NC(=O)c2cc(-c3ccc(F)cc3)on2)c1C -10.1%
COc1ccc(Cn2ccnc2SCC(=O)NCc2ccco2)cc1 1.47%
Cc1ccc2nc(-c3ccc(C)c(NC(=O)Cc4ccccc4)c3)oc2c1 -72.1%
CCOc1ccc(NC(=O)c2c(NC(=O)Cc3ccccc3)sc3c2CCC(C)C3)cc1 (centres undefined) -28.3%
Cc1ccccc1CCNC(=O)C1CCN(c2nc3ccccc3nc2C(F)(F)F)CC1 -6.9%
Cc1cc(C)cc(NC(=O)Cn2nc(N3CCN(c4ccccc4)CC3)ccc2=O)c1 -25.9%
COc1ccc(-c2onc(C)c2C)cc1S(=O)(=O)NCCc1ccccc1 -33.1%
COC(=O)c1cc(Cl)c(NC(C)=O)cc1OC 3.75%
COc1cccc(-n2c(=O)c3c(C)c(C(=O)N(C)C)sc3n(CC(=O)NCCc3ccc(OC)c(OC)c3)c2=O)c1 -9.08%
CCOC(=O)C1CCCN(S(=O)(=O)c2cc(-c3cc(C)no3)ccc2OC)C1 (centres undefined) -4.74%
CCCN(C(=O)Cn1cc(S(=O)(=O)N2CCN(c3ccccc3F)CC2)c2ccccc2c1=O)c1cccc(C)c1 -11.8%
O=C(C1CC1)N1CCc2cc(Br)cc(S(=O)(=O)N3CCN(c4ccccc4F)CC3)c21 -14.5%
COc1ccc(-c2c3c(=O)n(C)c(=O)n(C)c3c3c(C)nc4ccccc4n23)cc1 -13.8%
COc1cccc(-n2cc(C(=O)NCc3cccc(Cl)c3)c3ccccc3c2=O)c1 -25.7%
CCOc1ccc(Nc2oc(/C=C/c3ccc(F)cc3)nc2C#N)cc1 4.81%
Cc1nn(C(=O)c2c(F)cccc2F)c(C)c1S(=O)(=O)N1CCOCC1 -7.32%
COc1ccc(-n2c(=O)c3ccccc3n(Cc3ccccc3Cl)c2=O)cc1 -22.4%
Cc1cccc(C)c1-n1ncc(C(=O)NCCCN2CCCCC2)c1C1CCN(C(=O)OC(C)(C)C)CC1 -21%
CCOc1ccc(/C=C(\C#N)c2nc3ccccc3c(=O)[nH]2)cc1OC -7.49%
CCC(=O)N1CCc2cc(S(=O)(=O)NC(C(=O)NCCc3ccc(C)cc3)C(C)C)ccc21 (centres undefined) -1.83%
COc1ccccc1N1CCN(c2ncnc3onc(-c4ccc(F)cc4)c23)CC1 -11.1%
CCOc1ccc(NC(=O)c2c(NC(=O)Cc3ccccc3)sc3c2CCCCC3)cc1 -10.1%
NCC[C@H](O)C(=O)N[C@@H]1C[C@H](N)[C@@H](O[C@H]2O[C@H](CN)[C@@H](O)[C@H](O)[C@@H]2O)[C@H](O)[C@@H]1O[C@H]1O[C@H](CO)[C@@H](O)[C@H](N)[C@@H]1O -2.89% [at 0.74 µM, percent change from vehicle, -100% = no light]
CCSc1nnc2c(n1)OC(c1ccc(OCC(=O)O)cc1)Nc1ccccc1-2 (centres undefined) 1.7%
CC[C@]12C=CCN3CC[C@@]4(c5cc([C@@]6(C(=O)OC)C[C@H]7C[C@@H](C(C)(F)F)CN(Cc8c6[nH]c6ccccc86)C7)c(OC)cc5N(C)[C@H]4[C@@](O)(C(=O)OC)[C@H]1OC(C)=O)[C@@H]32 -39.3%
COc1cc(-c2cc3n(C)c(C)c(CCC(=O)Nc4ccc(F)cc4)c(=O)n3n2)cc(OC)c1OC -7.63%
O=c1c(=O)n(Cc2c(F)cccc2Cl)ccn1Cc1ccccc1 -4.92%
O=S(=O)(c1ccc2nc(N3CCN(c4cccc(Cl)c4)CC3)ccc2c1)N1CCCCC1 -6.05%
Cc1ccc(C)c(N2CCN(c3ccc4cc(S(=O)(=O)N5CCC(C)CC5)ccc4n3)CC2)c1 -4.49%
Cc1nn(-c2ccc(F)cc2)c(-n2cccc2)c1C(=O)N1CCN(c2ccccc2)CC1 -22.6%
COc1ccccc1NC(=O)C1=C(C)Nc2nc(SCC(=O)c3ccc(C)cc3)nn2C1c1ccccc1C (centres undefined) 2.53%
CCOC(=O)c1c(NC(=O)Cc2coc3ccc(CC)cc23)sc2c1CCC2 -19.1%
CC(=O)c1ccc(S(=O)(=O)N2CCC(Oc3ccc(-n4cnnn4)cc3)CC2)cc1 -15.4%
Cc1ccc(S(=O)(=O)N2CCCc3cc(NS(=O)(=O)c4cc(C)ccc4C)ccc32)cc1 -26.5%
Cc1cc(C)cc(NC(=O)Cn2c(=O)c3ccccc3n3nncc23)c1 -1.71%
CCC(=O)N1c2ccccc2CC1C(=O)N1CCN(c2cccc(OC)c2)CC1 (centres undefined) -17.5%
CCn1cc(C(=O)N2CCN(c3cc(C)ccc3C)CC2)c(=O)c2cc(S(=O)(=O)N(C)C3CCCCC3)ccc21 -10.6%
Cc1ccccc1CNC(=O)CSc1nnc(C)c2c(C)n(-c3ccccc3)nc12 -26.1%
COc1ccc(NC(=O)COCc2cc(-c3ccco3)on2)cc1 7.49%
COc1ccc(OC)c(-c2noc(N3CCN(c4cc(Cl)ccc4C)CC3)n2)c1 -30%
CCC(=O)N1c2ccccc2CC1C(=O)N1CCN(c2ccccc2F)CC1 (centres undefined) -5.95%
C=Cc1c(C)c2cc3nc(cc4[nH]c(cc5nc(cc1[nH]2)C(C)=C5CCC(=O)O)c(CCC(=O)OC)c4C)[C@@]1(C)C3=CC=C(C(=O)OC)[C@H]1C(=O)OC -35.4%
Cc1cc(Br)ccc1NC(=O)Cn1cnc2sc(C)c(S(=O)(=O)N3CCN(C)CC3)c2c1=O 15%
CCOc1cc(CNC(=O)c2sc3ncnc(N(C)C4CCCCC4)c3c2C)ccc1OC -35.7%
CCOc1ccc(CCNC(=O)c2csc3c2CCCCC3)cc1 -21.7%
Cc1cc(Cl)ccc1OCC(=O)N(Cc1ccc(N(C)C)cc1)C1CCS(=O)(=O)C1 (centres undefined) -14.8%
O=C(CN1C(=O)COc2ccc(S(=O)(=O)N3CCOCC3)cc21)N1CCN(c2cccc(Cl)c2)CC1 -14.6%
Cc1ccc(Cl)cc1N1CCN(C(=O)c2cn(C)c3ccc(S(=O)(=O)N(C)C4CCCCC4)cc3c2=O)CC1 0.244%
